# Results taken from article PMC8384837, “Expanding the binding specificity for RNA recognition by a PUF domain”.
# Where a chain is given by its changes, count along the chain named.
# Columns and labels:
# Assay in all cases: yeast three-hybrid, YBZ-1, SC-Leu-His + 0.5 mM 3-AT, 4 days
# Conditions in all cases: tags: N-Gal4 AD-HA kept; label: inside an RPR1-promoter hybrid RNA with tandem MS2 sites; ssRNA
# [1] = molecular target: PUM1 PUF domain R2-EPW (Homo sapiens, UniProt Q14671 828-1176, N899E;Y900P;Q903W)
# Summary of the method: (§1)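 The interaction score is the logarithmic change in variant frequency from input to selection. It uses log2, with a pseudocount of 1 for absent variants, and frequencies came from PCR-amplified, Illumina-sequenced repeat regions. The libraries were Pumilio-1 PUF domains randomized at the three base-contacting residues per repeat, co-expressed with matching RNA elements in strain YBZ-1 (LexA–MS2 coat fusion, HIS3 reporter). Plating lasted four days on SC-Leu (input) or SC-Leu-His + 0.5 mM 3-AT (selection).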
# [2] = molecular target: PUM1 PUF domain R1-RTV (Homo sapiens, UniProt Q14671 828-1176, S863R;R864T;Q867V)
# Summary of the method: as §1
# [3] = molecular target: PUM1 PUF domain R1-KKD (Homo sapiens, UniProt Q14671 828-1176, S863K;R864K;Q867D)
# Summary of the method: as §1
# [4] = molecular target: PUM1 PUF domain R1-GWK (Homo sapiens, UniProt Q14671 828-1176, S863G;R864W;Q867K)
# Summary of the method: as §1
# [5] = molecular target: PUM1 PUF domain R7-ERR (Homo sapiens, UniProt Q14671 828-1176, S1079E;N1080R;E1083R)
# Summary of the method: as §1
# [6] = molecular target: PUM1 PUF domain R2-AWS (Homo sapiens, UniProt Q14671 828-1176, N899A;Y900W;Q903S)
# Summary of the method: as §1
# [7] = molecular target: PUM1 PUF domain R7-RVS (Homo sapiens, UniProt Q14671 828-1176, S1079R;N1080V;E1083S)
# Summary of the method: as §1
# [8] = molecular target: PUM1 PUF domain R5-RVC (Homo sapiens, UniProt Q14671 828-1176, C1007R;R1008V;Q1011C)
# Summary of the method: as §1
# [9] = molecular target: PUM1 PUF domain R5-NVR (Homo sapiens, UniProt Q14671 828-1176, C1007N;R1008V;Q1011R)
# Summary of the method: as §1
# [10] = molecular target: PUM1 PUF domain R4-PHL (Homo sapiens, UniProt Q14671 828-1176, N971P;Q975L)
# Summary of the method: as §1
# [11] = molecular target: PUM1 PUF domain R4-NCG (Homo sapiens, UniProt Q14671 828-1176, H972C;Q975G)
# Summary of the method: as §1
# [12] = molecular target: PUM1 PUF domain R3-RAW (Homo sapiens, UniProt Q14671 828-1176, C935R;R936A;Q939W)
# Summary of the method: as §1
# [13] = molecular target: PUM1 PUF domain R8-IYW (Homo sapiens, UniProt Q14671 828-1176, N1122I;Q1126W)
# Summary of the method: as §1
# [14] = molecular target: PUM1 PUF domain R5-KQM (Homo sapiens, UniProt Q14671 828-1176, C1007K;R1008Q;Q1011M)
# Summary of the method: as §1
# [15] = molecular target: PUM1 PUF domain R5-KGN (Homo sapiens, UniProt Q14671 828-1176, C1007K;R1008G;Q1011N)
# Summary of the method: as §1
# [16] = molecular target: T1, PUM1 PUF domain R6-SFM (Homo sapiens, UniProt Q14671 828-1176, N1043S;Y1044F;Q1047M)
# T1 sequence: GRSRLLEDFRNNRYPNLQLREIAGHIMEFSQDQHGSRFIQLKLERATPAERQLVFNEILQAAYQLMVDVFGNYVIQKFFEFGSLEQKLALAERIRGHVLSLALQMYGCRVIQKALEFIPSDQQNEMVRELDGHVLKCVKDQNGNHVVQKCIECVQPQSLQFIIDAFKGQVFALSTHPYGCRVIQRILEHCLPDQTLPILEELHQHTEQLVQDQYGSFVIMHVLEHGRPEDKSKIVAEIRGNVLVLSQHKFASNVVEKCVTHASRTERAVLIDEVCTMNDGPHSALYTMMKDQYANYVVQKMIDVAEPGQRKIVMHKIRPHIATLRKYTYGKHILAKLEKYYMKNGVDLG
# Summary of the method: as §1
# [17] = molecular target: T2, PUM1 PUF domain R6-GFS (Homo sapiens, UniProt Q14671 828-1176, N1043G;Y1044F;Q1047S)
# T2 sequence: T1 sequence with S216G, M220S
# Summary of the method: as §1
# [18] = molecular target: PUM1 PUF domain R4-SPQ (Homo sapiens, UniProt Q14671 828-1176, N971S;H972P)
# Summary of the method: as §1
# [19] = molecular target: T3, PUM1 PUF domain R6-VFL (Homo sapiens, UniProt Q14671 828-1176, N1043V;Y1044F;Q1047L)
# T3 sequence: T1 sequence with S216V, M220L
# Summary of the method: as §1
# [20] = molecular target: PUM1 PUF domain R5-PHQ (Homo sapiens, UniProt Q14671 828-1176, C1007P;R1008H)
# Summary of the method: as §1
sequence,measurement,setting,value
GGCUAGAACUAGUGGAUCCCCCGGCGCCCGGCGGCUCGAGCCCGGGUAAGUGUAAAGAGUCUGCAUGCCGCCGGGCGCCAUGCCUGCAGGUCGACUCUAGAAAACAUG,binding signal,[1],3.25 log2 enrichment (interaction score)
GGCUAGAACUAGUGGAUCCCCCGGCGCCCGGCGGCUCGAGCCCGGGUAAGUGUAAAUUGUCUGCAUGCCGCCGGGCGCCAUGCCUGCAGGUCGACUCUAGAAAACAUG,binding signal,[2],3.33 log2 enrichment (interaction score)
same,binding signal,[3],3.36 log2 enrichment (interaction score)
same,binding signal,[4],3.01 log2 enrichment (interaction score)
GGCUAGAACUAGUGGAUCCCCCGGCGCCCGGCGGCUCGAGCCCGGGUAAGUCUAAAUAGUCUGCAUGCCGCCGGGCGCCAUGCCUGCAGGUCGACUCUAGAAAACAUG,binding signal,[5],1.25 log2 enrichment (interaction score)
GGCUAGAACUAGUGGAUCCCCCGGCGCCCGGCGGCUCGAGCCCGGGUAAGUGUAAAAAGUCUGCAUGCCGCCGGGCGCCAUGCCUGCAGGUCGACUCUAGAAAACAUG,binding signal,[6],4.37 log2 enrichment (interaction score)
GGCUAGAACUAGUGGAUCCCCCGGCGCCCGGCGGCUCGAGCCCGGGUAAGUUUAAAUAGUCUGCAUGCCGCCGGGCGCCAUGCCUGCAGGUCGACUCUAGAAAACAUG,binding signal,[7],3.16 log2 enrichment (interaction score)
same,binding signal,[5],3.08 log2 enrichment (interaction score)
GGCUAGAACUAGUGGAUCCCCCGGCGCCCGGCGGCUCGAGCCCGGGUAAGUGUCAAUAGUCUGCAUGCCGCCGGGCGCCAUGCCUGCAGGUCGACUCUAGAAAACAUG,binding signal,[8],2.54 log2 enrichment (interaction score)
same,binding signal,[9],2.77 log2 enrichment (interaction score)
GGCUAGAACUAGUGGAUCCCCCGGCGCCCGGCGGCUCGAGCCCGGGUAAGUGUAUAUAGUCUGCAUGCCGCCGGGCGCCAUGCCUGCAGGUCGACUCUAGAAAACAUG,binding signal,[10],5.92 log2 enrichment (interaction score)
same,binding signal,[11],3.59 log2 enrichment (interaction score)
GGCUAGAACUAGUGGAUCCCCCGGCGCCCGGCGGCUCGAGCCCGGGUAAGUGUAAAUGGUCUGCAUGCCGCCGGGCGCCAUGCCUGCAGGUCGACUCUAGAAAACAUG,binding signal,[2],2.39 log2 enrichment (interaction score)
GGCUAGAACUAGUGGAUCCCCCGGCGCCCGGCGGCUCGAGCCCGGGUAAGUGUAAUUAGUCUGCAUGCCGCCGGGCGCCAUGCCUGCAGGUCGACUCUAGAAAACAUG,binding signal,[12],4.11 log2 enrichment (interaction score)
GGCUAGAACUAGUGGAUCCCCCGGCGCCCGGCGGCUCGAGCCCGGGUAAGCGUAAAUAGUCUGCAUGCCGCCGGGCGCCAUGCCUGCAGGUCGACUCUAGAAAACAUG,binding signal,[13],2.87 log2 enrichment (interaction score)
GGCUAGAACUAGUGGAUCCCCCGGCGCCCGGCGGCUCGAGCCCGGGUAAGUGUAAGUAGUCUGCAUGCCGCCGGGCGCCAUGCCUGCAGGUCGACUCUAGAAAACAUG,binding signal,[12],1.15 log2 enrichment (interaction score)
GGCUAGAACUAGUGGAUCCCCCGGCGCCCGGCGGCUCGAGCCCGGGUAAGUGUAAAUCGUCUGCAUGCCGCCGGGCGCCAUGCCUGCAGGUCGACUCUAGAAAACAUG,binding signal,[2],4.19 log2 enrichment (interaction score)
same,binding signal,[4],3.6 log2 enrichment (interaction score)
GGCUAGAACUAGUGGAUCCCCCGGCGCCCGGCGGCUCGAGCCCGGGUAAGUGUUAAUAGUCUGCAUGCCGCCGGGCGCCAUGCCUGCAGGUCGACUCUAGAAAACAUG,binding signal,[14],4.71 log2 enrichment (interaction score)
same,binding signal,[15],3.75 log2 enrichment (interaction score)
same,binding signal,[9],4.09 log2 enrichment (interaction score)
GGCUAGAACUAGUGGAUCCCCCGGCGCCCGGCGGCUCGAGCCCGGGUAAGUGUACAUAGUCUGCAUGCCGCCGGGCGCCAUGCCUGCAGGUCGACUCUAGAAAACAUG,binding signal,[10],3.73 log2 enrichment (interaction score)
GGCUAGAACUAGUGGAUCCCCCGGCGCCCGGCGGCUCGAGCCCGGGUAAGUGUAAAUAGUCUGCAUGCCGCCGGGCGCCAUGCCUGCAGGUCGACUCUAGAAAACAUG,binding signal,[16],2.95 log2 enrichment (interaction score)
same,binding signal,[17],2.76 log2 enrichment (interaction score)
same,binding signal,[10],5.53 log2 enrichment (interaction score)
same,binding signal,[18],3.02 log2 enrichment (interaction score)
same,binding signal,[19],1.07 log2 enrichment (interaction score)
same,binding signal,[20],3.63 log2 enrichment (interaction score)
GGCUAGAACUAGUGGAUCCCCCGGCGCCCGGCGGCUCGAGCCCGGGUAAGUGAAAAUAGUCUGCAUGCCGCCGGGCGCCAUGCCUGCAGGUCGACUCUAGAAAACAUG,binding signal,[19],7.04 log2 enrichment (interaction score)
